TDP1 cell CPT: growth inhibition of DT40 Tdp1-/-;hTDP1 cells with camptothecin (screen for TDP1 inhibitors); chicken DT40 Tdp1-/-;hTDP1 cells + 20 nM CPT, ATP luminescence, 48 h; Potency, µM (top dose mostly 46.2 µM), for the others: top-dose activity change, negative = growth inhibition, actives largely listed as inhibitors; 420,000 compounds, 12% hits; also: nearly all actives have a fitted effect of over 55% in size
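Cell growth measured by CellTiter-Glo luminescence after a minimum 48 h, 37 C compound exposure with 20 nM CPT in Tdp1-knockout DT40 cells stably expressing hTDP1, seeded 400/well; qHTS titration format.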
DT40 TDP1 no CPT: qHTS for Inhibitors of human tyrosyl-DNA phosphodiesterase 1 (TDP1): qHTS in cells in absence of CPT; DT40 Tdp1-/- hTDP1 cells, no CPT, ATP luminescence, 48 h; Potency, µM (top dose mostly 46.2 µM), for inactives: at the highest dose activity change, negative = growth inhibition, hits mostly inhibitors; 420,000 compounds, 15% hits; AID 686978, 2013; also: nearly all actives have a fitted effect of over 55% in size
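Compound effects on proliferation are scored in DT40 Tdp1-/-;hTDP1 cells in the absence of CPT. ATP levels (CellTiter-Glo luminescence) are recorded after a ≥48 hr, 37 °C incubation.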
HT1080 IDH1KD tx: HT-1080 IDH1 knockdown cell toxicity (counter line) | Potency, µM (series often up to 46.1 µM), inactives show top-dose activity, negative = toxicity, actives largely listed as cytotoxic | HT-1080 IDH1 knockdown viability, ATP luminescence, 48 h | 360,000 compounds, 2% hits;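 also: 0% = DMSO wells and -100% = cell-free medium wells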
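Knockdown cells (IDH1KD HT-1080) received compounds 2 h after plating at 750 cells/well and were kept 48 h at 37 °C in 5% FBS RPMI. A CellTiter-Glo luminescence read gave % activity for curve fitting.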
HT1080NT lethal: kills 2HG-producing HT-1080-NT fibrosarcoma cells; 360,000 compounds, 1.6% hits; HT-1080-NT fibrosarcoma viability, CellTiter-Glo ATP luminescence, 48 h; Potency, µM (top dose mostly 46.1 µM), for the others: at the highest dose activity, negative = less viability, most hits filed as cytotoxic; AID 686970;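 also: NT is the 2HG producing partner of a matched IDH1 knockdown line; 0% = DMSO-treated cells and -100% = media-only wells without cells; nearly all actives have a fitted effect of over 55% in size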
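HT-1080-NT fibrosarcoma cells (2HG-overproducing), 750 cells/well in RPMI with 5% FBS, dosed after 2 h and incubated 48 h at 37C. CellTiter-Glo luminescence normalized to DMSO and no-cell wells; concentration-response curves fitted and classed.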
KB-3-1 tox: kills parental KB-3-1 adenocarcinoma cells; KB-3-1 viability, CellTiter-Glo ATP luminescence, 72 h; Potency, µM (doses to about 46.1 µM), most hits filed as cytotoxic; 400,000 compounds, 1.4% hits; also: nearly all actives have a fitted effect of over 60% in size
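Cytotoxicity measured as CellTiter-Glo luminescence after 72 h at 37 C. Compound titrations were pinned onto drug-naive KB-3-1 parental adenocarcinoma cells grown in DMEM with 10% FBS, and normalized data fitted to concentration-response curves.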
KB-V1 MDR tox: KB-V1 MDR subline cytotoxicity; AID 1347076; Potency, µM (titrated, usually from 46.1 µM), usual class: cytotoxic; 400,000 compounds, 3.4% hits; KB-V1 MDR cells viability, CellTiter-Glo, 72 h; also: nearly all actives have a fitted effect of over 60% in size
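KB-V1 cells (P-gp-expressing MDR subline of KB-3-1) in phenol-red-free DMEM with 10% FBS were exposed to library compounds over a concentration series for 72 h at 37 degrees C. Viability read by CellTiter-Glo luminescence; concentration-effect curves fitted after normalization.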
* hit, by the source's call; [ ] = another dose, or the depositor's remark. An excerpt weighted towards active compounds, which were near 19% of everything screened. Calls follow the shape of the dose curve; as a rule, active = well fitted curve in the direction sought with a large enough effect; inconclusive = small, poorly fitted or top-dose-only effect, or another doubt; inactive = no such curve, though single readings can be large; an effect the other way counts as inactive or inconclusive. Unless noted, % is scaled to controls: 0 for no effect and ±100 for the full control effect; potency is read from the fitted curve at half-maximal effect.

Screening O=C(Nc1nc(-c2cccc3ccccc23)cs1)c1ccc2c(c1)S(=O)(=O)c1ccccc1C2=O returned TDP1 cell CPT 18µM*, DT40 TDP1 no CPT 9.2µM*, HT1080 IDH1KD tx -20%, HT1080NT lethal inconclusive, KB-3-1 tox inactive and KB-V1 MDR tox inactive.
Cc1ccc(S(=O)(=O)N(CC(=O)NC2CC3CCC2C3)c2ccccc2)cc1 (configuration not stated) was read as TDP1 cell CPT inconclusive, DT40 TDP1 no CPT inconclusive, HT1080 IDH1KD tx -4%, HT1080NT lethal -4%, KB-3-1 tox inactive and KB-V1 MDR tox inactive.
`COc1cccc(-c2nnc(NC(=O)c3ccco3)s2)c1` gave TDP1 cell CPT -7%, DT40 TDP1 no CPT inconclusive, HT1080 IDH1KD tx 13%, HT1080NT lethal 16%, KB-3-1 tox inactive and KB-V1 MDR tox inactive.
`O=C(Nc1ccc(CN2CCOCC2)cc1)c1ccc(Cl)cc1Cl` gave TDP1 cell CPT -26%, DT40 TDP1 no CPT -11%, HT1080 IDH1KD tx -8%, HT1080NT lethal inconclusive, KB-3-1 tox inactive and KB-V1 MDR tox inactive.
For O=C(COc1ccc(Cl)cc1[N+](=O)[O-])N/N=C/c1cccs1 the results were TDP1 cell CPT -19%, DT40 TDP1 no CPT 29µM*, HT1080 IDH1KD tx 0%, HT1080NT lethal 2%, KB-3-1 tox inactive and KB-V1 MDR tox inactive.
`COc1ccc(-c2cn3nc(N4CCC(C(=O)Nc5ccccc5OC)CC4)sc3n2)cc1` gave TDP1 cell CPT inconclusive, DT40 TDP1 no CPT inconclusive, KB-3-1 tox inactive and KB-V1 MDR tox inactive.
CC(=O)Nc1ccc(S[C@@H](CCN2CC[C@H](O)CCC2=O)c2ccccc2)cc1 was read as TDP1 cell CPT -24%, DT40 TDP1 no CPT 2%, HT1080 IDH1KD tx -6%, HT1080NT lethal -3%, KB-3-1 tox inactive and KB-V1 MDR tox inactive.
`Cc1cccc(N2CCN(S(=O)(=O)c3ccc4oc(=O)c5ncn(C)c5c4c3)CC2)c1C` gave TDP1 cell CPT inconclusive, DT40 TDP1 no CPT 16µM*, KB-3-1 tox inactive and KB-V1 MDR tox inactive.
`CC(C)(C)C(Cn1ccnc1)NC(=O)c1ccc2nc(C3CC3)oc2c1` (configuration not stated) gave TDP1 cell CPT -10%, DT40 TDP1 no CPT -5%, HT1080 IDH1KD tx -14%, HT1080NT lethal 0%, KB-3-1 tox inactive and KB-V1 MDR tox inactive.
Screening Cc1cc(O)c(C(C)C)cc1N=Cc1ccccc1O returned TDP1 cell CPT 3.7µM*, DT40 TDP1 no CPT 4.6µM*, HT1080 IDH1KD tx -2%, HT1080NT lethal 1%, KB-3-1 tox inactive and KB-V1 MDR tox inactive.
Cc1nc(SCC(=O)Nc2sccc2C(N)=O)c2c(C)c(C)sc2n1 was read as TDP1 cell CPT 21µM*, DT40 TDP1 no CPT inconclusive, HT1080 IDH1KD tx inconclusive, HT1080NT lethal inconclusive, KB-3-1 tox inactive and KB-V1 MDR tox inactive.
For CNC(=O)C1CC(=O)N(CCCc2ccccc2)C(=Nc2ccccc2)S1 (configuration not stated) the results were TDP1 cell CPT -21%, DT40 TDP1 no CPT -27%, HT1080 IDH1KD tx 7%, HT1080NT lethal 13%, KB-3-1 tox inactive and KB-V1 MDR tox inconclusive.
Screening O=C1CC(C(=O)N2CCCC(c3nc(-c4ccncc4)ncc3-c3ccccc3)C2)C2(CCCCC2)O1 (configuration not stated) returned TDP1 cell CPT 15%[9.04 µM] and DT40 TDP1 no CPT -5%.
`Cn1ncc(C#N)c1NC(=O)C1CC(c2ccc(Cl)c(Cl)c2)=NO1` (configuration not stated) gave TDP1 cell CPT -32%, DT40 TDP1 no CPT -23%, HT1080 IDH1KD tx -6%, HT1080NT lethal -1%, KB-3-1 tox inactive and KB-V1 MDR tox inactive.
COC(=O)c1ccccc1NC(=O)c1cc(CN2CCOCC2)on1 was read as TDP1 cell CPT 5%, DT40 TDP1 no CPT -11%, KB-3-1 tox inactive and KB-V1 MDR tox inactive.
For O=C(Cc1ccc(NC(=O)C2CCCN(C(=O)C3CCCCC3)C2)cc1)Nc1ccc(C(=O)N2CCOCC2)cc1 (configuration not stated) the results were TDP1 cell CPT 6%, DT40 TDP1 no CPT -6%, HT1080 IDH1KD tx 11%, HT1080NT lethal 17%, KB-3-1 tox inactive and KB-V1 MDR tox inactive.
O=C(CSc1nnc(CNC(=O)c2c(F)cccc2Cl)o1)Nc1cccc(F)c1 was read as TDP1 cell CPT inconclusive, DT40 TDP1 no CPT inconclusive, KB-3-1 tox inactive and KB-V1 MDR tox inconclusive.
COc1ccc(C(N)c2csc(Nc3ccc(C(F)(F)F)cn3)n2)cc1 (configuration not stated) was read as TDP1 cell CPT inconclusive, DT40 TDP1 no CPT 18µM*, HT1080 IDH1KD tx inconclusive, HT1080NT lethal inconclusive, KB-3-1 tox inactive and KB-V1 MDR tox inactive.
Screening C=CCc1ccc(OCCCCNC(C)CC)c(OC)c1 (configuration not stated) returned TDP1 cell CPT inconclusive, DT40 TDP1 no CPT 18µM*, HT1080 IDH1KD tx -1%, HT1080NT lethal -13%, KB-3-1 tox inactive and KB-V1 MDR tox inconclusive.
For Cc1csc2ncc(C(=O)N3CCCc4ccccc43)c(=O)n12 the results were TDP1 cell CPT 5%, DT40 TDP1 no CPT -11%, HT1080 IDH1KD tx 18%, HT1080NT lethal -1%, KB-3-1 tox inactive and KB-V1 MDR tox inactive.
For CC(NC(=O)Cc1ccccc1)C(c1ccccc1)N1CCOCC1 (configuration not stated) the results were TDP1 cell CPT -15%, DT40 TDP1 no CPT -16%, HT1080 IDH1KD tx 13%, HT1080NT lethal 1%, KB-3-1 tox inactive and KB-V1 MDR tox inactive.
For C(=C\c1ccc2ccccc2n1)/c1cccnc1 the results were TDP1 cell CPT 22µM*, DT40 TDP1 no CPT 16µM*, KB-3-1 tox inconclusive and KB-V1 MDR tox inactive.
COc1ccc(OC)c(NS(=O)(=O)c2ccc(NC(=O)c3ccc(NS(C)(=O)=O)cc3)cc2)c1 was read as TDP1 cell CPT -22%, DT40 TDP1 no CPT -8%, HT1080 IDH1KD tx 8%, HT1080NT lethal 1%, KB-3-1 tox 16µM* and KB-V1 MDR tox inactive.
`CCNC(=O)C1CCCN(c2nn3cc(-c4ccc(C)cc4)nc3s2)C1` (configuration not stated) gave TDP1 cell CPT 18µM*, DT40 TDP1 no CPT 23µM*, KB-3-1 tox inactive and KB-V1 MDR tox inactive.
